Assay results published in the supplement of paper PMC9694430.

What was measured:
Test in all cases: thermal shift delta Tm vs DMSO control; higher = stronger stabilization (binding)
Details in all cases: 12.5 µM; protein concentration 2 µM
LOC_OS02G45750-cb003 = system: LOC_OS02G45750-cb003
Method in brief: (§1)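 Rice kinase domain constructs were expressed in E. coli, purified, and tested by differential scanning fluorimetry with compound added in DMSO. Each well of a 96-well plate held 19.5 μl of 2 μM kinase in 100 mM potassium phosphate pH 7.5, 150 mM NaCl, 10% glycerol and 5 × SYPRO Orange, and fluorescence was read from 25°C to 95°C at 0.05°C/s. The melting temperature shift is the mean of triplicates, taken against protein with DMSO alone after Boltzmann fitting.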

LOC_OS02G54510-cb004 = system: LOC_OS02G54510-cb004
Method in brief: as §1

LOC_OS03G04050-cb001 = system: LOC_OS03G04050-cb001
Method in brief: as §1

LOC_OS03G12390-cb001 = system: LOC_OS03G12390-cb001
Method in brief: as §1

LOC_OS03G27990-cb004 = system: LOC_OS03G27990-cb004
Method in brief: as §1

LOC_OS03G50450-cb001 = system: LOC_OS03G50450-cb001
Method in brief: as §1

LOC_OS03G50810-cb003 = system: LOC_OS03G50810-cb003
Method in brief: as §1

LOC_OS04G35114-cb001 = system: LOC_OS04G35114-cb001
Method in brief: as §1

LOC_OS04G38480-cb003 = system: T1, LOC_OS04G38480-cb003
T1 sequence (whole entry): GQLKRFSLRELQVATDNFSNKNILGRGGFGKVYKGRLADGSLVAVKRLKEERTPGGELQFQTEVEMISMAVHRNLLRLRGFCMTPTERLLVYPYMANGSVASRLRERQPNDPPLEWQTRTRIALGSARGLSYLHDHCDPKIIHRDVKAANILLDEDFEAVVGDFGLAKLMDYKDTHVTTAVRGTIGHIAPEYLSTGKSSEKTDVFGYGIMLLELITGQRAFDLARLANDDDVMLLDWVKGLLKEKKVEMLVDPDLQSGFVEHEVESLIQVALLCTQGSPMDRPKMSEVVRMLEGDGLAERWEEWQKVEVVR
Method in brief: as §1

LOC_OS04G41100-cb001 = system: T2, LOC_OS04G41100-cb001
T2 sequence (whole entry): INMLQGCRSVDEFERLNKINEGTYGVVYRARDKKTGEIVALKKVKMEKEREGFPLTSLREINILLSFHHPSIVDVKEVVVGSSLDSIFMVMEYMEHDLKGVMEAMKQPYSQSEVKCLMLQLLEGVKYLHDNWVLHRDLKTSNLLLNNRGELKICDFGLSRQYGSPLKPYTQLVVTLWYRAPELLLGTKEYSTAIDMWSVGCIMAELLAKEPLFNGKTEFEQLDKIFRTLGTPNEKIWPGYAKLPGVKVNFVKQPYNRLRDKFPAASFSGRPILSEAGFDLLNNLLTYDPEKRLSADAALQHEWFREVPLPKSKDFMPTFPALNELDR
Method in brief: as §1

LOC_OS04G57630-cb004 = system: LOC_OS04G57630-cb004
Method in brief: as §1

LOC_OS05G07850-cb002 = system: LOC_OS05G07850-cb002
Method in brief: as §1

LOC_OS05G28520-cb001 = system: LOC_OS05G28520-cb001
Method in brief: as §1

LOC_OS05G30820-cb001 = system: LOC_OS05G30820-cb001
Method in brief: as §1

LOC_OS05G43570-cb004 = system: LOC_OS05G43570-cb004
Method in brief: as §1

LOC_OS06G16330-cb003 = system: LOC_OS06G16330-cb003
Sequence of LOC_OS06G16330-cb003 (as listed by the source): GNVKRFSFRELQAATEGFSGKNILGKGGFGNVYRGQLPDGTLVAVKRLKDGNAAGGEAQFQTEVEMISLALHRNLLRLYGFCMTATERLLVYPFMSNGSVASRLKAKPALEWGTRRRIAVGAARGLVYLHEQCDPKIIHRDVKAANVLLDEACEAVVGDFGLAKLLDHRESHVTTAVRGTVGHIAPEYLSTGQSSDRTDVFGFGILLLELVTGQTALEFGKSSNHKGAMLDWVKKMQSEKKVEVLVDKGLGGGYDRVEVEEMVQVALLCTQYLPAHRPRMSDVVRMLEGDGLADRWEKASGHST
Method in brief: as §1

LOC_OS06G22820-cb001 = system: T3, LOC_OS06G22820-cb001
T3 sequence (whole entry): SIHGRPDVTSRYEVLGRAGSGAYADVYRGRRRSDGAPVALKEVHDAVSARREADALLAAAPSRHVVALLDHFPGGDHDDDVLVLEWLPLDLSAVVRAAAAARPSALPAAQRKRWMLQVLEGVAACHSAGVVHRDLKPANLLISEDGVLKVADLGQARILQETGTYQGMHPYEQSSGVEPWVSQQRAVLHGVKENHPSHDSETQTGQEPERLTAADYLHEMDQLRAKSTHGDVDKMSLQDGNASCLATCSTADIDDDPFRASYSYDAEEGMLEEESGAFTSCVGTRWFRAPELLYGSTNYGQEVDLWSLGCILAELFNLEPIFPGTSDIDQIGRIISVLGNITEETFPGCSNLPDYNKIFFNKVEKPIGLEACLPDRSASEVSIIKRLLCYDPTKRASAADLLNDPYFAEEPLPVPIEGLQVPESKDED
Method in brief: as §1

LOC_OS07G06570-cb004 = system: LOC_OS07G06570-cb004
Method in brief: as §1

LOC_OS07G07230-cb001 = system: LOC_OS07G07230-cb001
Method in brief: as §1

LOC_OS05G16824-cb004 = system: LOC_OS05G16824-cb004
Method in brief: as §1

Row | SMILES | thermal shift delta Tm (LOC_OS02G45750-cb003) [°C] | thermal shift delta Tm (LOC_OS02G54510-cb004) [°C] | thermal shift delta Tm (LOC_OS03G04050-cb001) [°C] | thermal shift delta Tm (LOC_OS03G12390-cb001) [°C] | thermal shift delta Tm (LOC_OS03G27990-cb004) [°C] | thermal shift delta Tm (LOC_OS03G50450-cb001) [°C] | thermal shift delta Tm (LOC_OS03G50810-cb003) [°C] | thermal shift delta Tm (LOC_OS04G35114-cb001) [°C] | thermal shift delta Tm (LOC_OS04G38480-cb003) [°C] | thermal shift delta Tm (LOC_OS04G41100-cb001) [°C] | thermal shift delta Tm (LOC_OS04G57630-cb004) [°C] | thermal shift delta Tm (LOC_OS05G07850-cb002) [°C] | thermal shift delta Tm (LOC_OS05G28520-cb001) [°C] | thermal shift delta Tm (LOC_OS05G30820-cb001) [°C] | thermal shift delta Tm (LOC_OS05G43570-cb004) [°C] | thermal shift delta Tm (LOC_OS06G16330-cb003) [°C] | thermal shift delta Tm (LOC_OS06G22820-cb001) [°C] | thermal shift delta Tm (LOC_OS07G06570-cb004) [°C] | thermal shift delta Tm (LOC_OS07G07230-cb001) [°C] | thermal shift delta Tm (LOC_OS05G16824-cb004) [°C]
1 | Cc1cc(O)c2c(c1)C(=O)c1cccc(O)c1C2=O [Chrysophanic Acid] | 0.14 | -1.28 | -0.08 | -1.54 | 0.02 | 0.03 | -0.82 | 0.09 | -1.19 | 0.06 | -0.6 | 1.45 | 0.74 | 0.15 | -0.12 | -0.34 | -0.85 | 1.81 | -0.41 | 
2 | Cc1ccc(C(=O)Nc2ccc(CN3CCN(C)CC3)c(C(F)(F)F)c2)cc1C#Cc1cnc2[nH]ncc2c1 [GZD824 Dimesylate] | 10.6 |  | 0.96 | 3.54 | 1.61 | 1.08 | 6.3 | 1.99 | 1.28 | 2.67 | 6.01 | 13.9 | 0.74 | 2.1 | 1.6 | 5.01 | 0.3 | 0.65 | 1.45 | 2.52
3 | Cn1cc(C2=C(c3ccc(Cl)cc3Cl)C(=O)NC2=O)c2ccccc21 | 1.02 | 0.82 | 0.78 | 0.98 | 0.26 | 0.6 | 0.67 | 1.64 | 1.13 | 0.96 | 0.28 | 2.36 | 2.17 | 0.49 | 0.84 |  | 1.02 | 2.2 | 0.68 | 0.19
4 | Nc1ncc(-c2ccnc(Nc3ccncc3)n2)c(CC2CC2)n1 | 2.65 | 0.44 | 0.08 | 0.7 | 0.32 | 0.09 | 0.92 | 1.69 | 2.3 | 0.78 | 0.81 | 7.15 | 0.45 | 0.44 | 0.4 | 3.58 | 0.78 | 1.03 | -0.19 | 0.92
5 | C=CC(=O)Nc1cccc(Nc2nc(Nc3ccc(OCCOC)cc3)ncc2F)c1 | 0 | 1.8 | 1.14 | 6.16 | 1.06 | 3.26 | 3.81 | 3.89 | 3.75 | 1 | 3.06 | 12.6 | 1.99 | 1.06 | 1.03 | 7.95 | 0.96 | 0.79 | 0.63 | 5.6
6 | CC(C)(C)c1cc(/C=C(\C#N)C(N)=S)cc(C(C)(C)C)c1O [Tyrphostin AG 879] |  | 6.54 | 0.85 | 2.51 | 1 | 0.98 | 2.05 | 1.68 | 2.13 | 1.27 | -0.19 | 12.1 | 1.25 | 1.1 | 1.09 | 1.66 | 1.38 | 2.77 | 0.65 | -5.25
